Assay results published in PubChem BioAssay (Tox21).
Values without a mark were called inactive. Inconclusive results are not listed. A call without a number means that no potency is given here. Calls of active or inactive are those of the source. The call rests on the fitted dose curve; in most records, active means well fitted curve in the direction sought with a large enough effect in the repeat runs; inconclusive means weak or mixed curves; inactive means no such curve, though single readings can be large; an effect the other way counts as inactive or inconclusive.

How the values were obtained:
[1] = A CellTox Green Cytotoxicity Assay to monitor cytotoxicity in HEK293 cells - 32 hour (AID 1224881); further: nearly all actives have a fitted effect of over 40% in size; further: potency means the concentration at half of the fitted maximal effect
Summary of the method: (§1)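 Fluorescence from a DNA-binding dye excluded by viable cells was measured repeatedly in the same HEK293 wells (600 cells/well) during continuous compound exposure at 37 C. Each assay gives one read point: 0, 8, 16, 24, 32 or 40 h.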

[2] = A CellTox Green Cytotoxicity Assay to monitor cytotoxicity in HepG2 cells - 0 hour (AID 1224882); further: nearly all actives have a fitted effect of over 35% in size
Summary of the method: (§2)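 Real-time cytotoxicity: fluorescence of a cell-impermeant cyanine dye binding DNA of dead HepG2 cells, measured repeatedly (0–40 h) during compound exposure at 37 C. Cells seeded 600/well with reagent, dosed after 5 h.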

[3] = A CellTox Green Cytotoxicity Assay to monitor cytotoxicity in HepG2 cells - 32 hour (AID 1224883); further: nearly all actives have a fitted effect of over 50% in size
Summary of the method: as §2

[4] = A CellTox Green Cytotoxicity Assay to monitor cytotoxicity in HEK293 cells - 8 hour (AID 1224884); further: nearly all actives have a fitted effect of over 35% in size
Summary of the method: as §1

[5] = qHTS RealTime-Glo MT Cell Viability Assay in HepG2 cells - 16 hour (AID 1224885); further: nearly all actives have a fitted effect of over 50% in size
Summary of the method: (§3)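 Cells + NanoLuc/prosubstrate dispensed (600 cells/well) → 5 h at 37 C/5% CO2 → compounds in DMSO transferred → 40 h incubation at 37 C, luminescence read at 0, 8, 16, 24, 32, 40 h.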

[6] = qHTS RealTime-Glo MT Cell Viability Assay in HEK293 cells - 24 hour (AID 1224886); further: top concentration of the series differs between compounds; nearly all actives have a fitted effect of over 50% in size
Summary of the method: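 Tox21 10K qHTS, HEK293, 600 cells/well, RealTime-Glo reagent co-dispensed with cells; 5 h preincubation, compound by pintool, 37 C, luminescence at 0–40 h.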

[7] = qHTS RealTime-Glo MT Cell Viability Assay in HEK293 cells - 8 hour (AID 1224887); further: top concentration of the series differs between compounds; nearly all actives have a fitted effect of over 50% in size
Summary of the method: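 Luminescence, which tracks viable cell number through reduction of the prosubstrate to a NanoLuc substrate, was read over continuous 37 C culture. Cells (600/well) were premixed with reagent and rested 5 h before 23 nL of compound in DMSO was pinned.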

[8] = A CellTox Green Cytotoxicity Assay to monitor cytotoxicity in HEK293 cells - 16 hour (AID 1224888); further: nearly all actives have a fitted effect of over 35% in size
Summary of the method: as §1

[9] = qHTS RealTime-Glo MT Cell Viability Assay in HepG2 cells - 0 hour (AID 1224889); further: nearly all actives have a fitted effect of over 50% in size; further: potency means the concentration at half of the fitted maximal effect
Summary of the method: as §3

[10] = A CellTox Green Cytotoxicity Assay to monitor cytotoxicity in HepG2 cells - 8 hour (AID 1224890); further: nearly all actives have a fitted effect of over 45% in size
Summary of the method: as §2

SMILES	Potency [1]	Potency [2]	Potency [3]	Potency [4]	Potency [5]	Potency [6]	Potency [7]	Potency [8]	Potency [9]	Potency [10]
COc1ccc(C(=O)c2cccc(O)c2)c(OC)c1	inactive	inactive	inactive	inactive	inactive	inactive	inactive	inactive	inactive	inactive
CN1C(=O)CC(C)(c2ccccc2)C1=O (configuration not stated)	inactive	inactive	inactive	inactive	inactive	inactive	inactive	inactive	inactive	inactive
C=CC(C)(O)CCCC(C)CCCC(C)CCCC(C)C (configuration not stated)	inactive	inactive	inactive	inactive	inactive	inactive	inactive	inactive	inactive	inactive
CCCCCCCCCCOS(=O)(=O)O	inactive	inactive	inactive	inactive	inactive	inactive	inactive	–	inactive	inactive
COc1ccc(CCC(=O)c2c(O)cc(O[C@@H]3O[C@H](CO)[C@@H](O)[C@H](O)[C@H]3O[C@@H]3O[C@@H](C)[C@H](O)[C@@H](O)[C@H]3O)cc2O)cc1O	inactive	inactive	inactive	inactive	inactive	inactive	inactive	inactive	inactive	inactive
CN1Cc2cc(C(=O)N3CCC(C4CCNCC4)CC3)ccc2N[C@@H](CC(=O)O)C1=O	inactive	inactive	inactive	inactive	inactive	inactive	inactive	inactive	inactive	inactive
CC(C)(O)c1ccccc1CC[C@@H](SCC1(CC(=O)O)CC1)c1cccc(/C=C/c2ccc3ccc(Cl)cc3n2)c1	inactive	inactive	inactive	inactive	inactive	inactive	inactive	inactive	inactive	inactive
CC(=O)OCC(=O)[C@@]12OC(C)(C)O[C@@H]1C[C@H]1[C@@H]3C[C@H](F)C4=CC(=O)C=C[C@]4(C)[C@@]3(F)[C@@H](O)C[C@@]12C	26.8 µM (active)	inactive	inactive	inactive	inactive	inactive	inactive	inactive	2.68 µM (active)	inactive
CCCOc1ccc(S(=O)(=O)N2CCN(CC)CC2)cc1-c1nc2c(CC)n(Cc3ccccn3)nc2c(=O)[nH]1	inactive	inactive	inactive	inactive	inactive	inactive	inactive	inactive	inactive	inactive
CCOC(=O)OCC	inactive	inactive	inactive	inactive	inactive	inactive	inactive	inactive	inactive	inactive
Cc1cc(OI)c(C(C)C)cc1-c1cc(C(C)C)c(OI)cc1C	inactive	inactive	inactive	inactive	inactive	inactive	inactive	inactive	inactive	inactive
CC1=CC(=O)CC(C)(C)C1(O)/C=C/C(C)=C\C(=O)O (configuration not stated)	inactive	inactive	inactive	inactive	inactive	inactive	inactive	inactive	inactive	inactive
CC(=N\O)/C(C)=N/O	inactive	inactive	inactive	inactive	inactive	inactive	–	inactive	inactive	inactive
C[C@@H]1C[C@H]2[C@@H]3CCC4=CC(=O)C=C[C@]4(C)[C@@]3(F)[C@@H](O)C[C@]2(C)[C@@]1(O)C(=O)CO	inactive	inactive	inactive	inactive	inactive	inactive	inactive	inactive	22.2 µM (active)	inactive
C=CCNc1nc(NCC=C)nc(N2CCN(C(c3ccc(F)cc3)c3ccc(F)cc3)CC2)n1	inactive	inactive	inactive	inactive	inactive	inactive	inactive	inactive	inactive	inactive
O=[N+]([O-])c1cccc(S(=O)(=O)NCCNS(=O)(=O)c2cccc([N+](=O)[O-])c2)c1	inactive	inactive	inactive	inactive	inactive	inactive	inactive	inactive	inactive	inactive
NCC1CCCC(CN)C1 (configuration not stated)	inactive	inactive	inactive	inactive	inactive	inactive	inactive	inactive	inactive	inactive
N#C[C@@H]1C[C@@H]2C[C@@H]2N1C(=O)[C@@H](N)C12CC3CC(CC(O)(C3)C1)C2	inactive	inactive	inactive	inactive	inactive	inactive	inactive	inactive	inactive	inactive
O=C(O)c1snc(Cl)c1Cl	inactive	inactive	inactive	inactive	inactive	inactive	–	inactive	inactive	inactive
CCn1cc(C(=O)O)c(=O)c2cc(F)c(N3CCNCC3)nc21	inactive	inactive	inactive	inactive	inactive	inactive	inactive	inactive	inactive	inactive
CCC(C(=O)OCCN(CC)CC)c1ccccc1 (configuration not stated)	inactive	inactive	inactive	inactive	inactive	inactive	inactive	inactive	inactive	inactive
CCC(C)(O)CCC=C(C)C (configuration not stated)	inactive	inactive	inactive	inactive	inactive	inactive	inactive	inactive	inactive	inactive
O=C(/C=C/c1ccccc1)OCCCc1ccccc1	inactive	inactive	inactive	inactive	inactive	inactive	inactive	inactive	inactive	inactive
